High-throughput results (PubChem)
This is one part of a sample in which hits are shown more often than they occur.
MARV entry inh: inhibitors of Marburg virus binding or cell entry; AID 540276; Potency, µM (series often up to 37.8 µM), without a hit: at the highest dose activity change, negative = inhibition, hits mostly inhibitors; actives 1.8% (n = 300,000); Marburg virus pseudotyped entry inhibition, cell reporter; calls by dose curve; tested in HEK293 cells; further: potency means the concentration at half of the fitted maximal effect; on the % scale 0 is the no-effect control and ±100 the full control effect
Vaccinia Venus: inhibitors of vaccinia virus (Venus reporter) | Vaccinia virus Venus reporter expression, fluorescence | Potency, µM (series often up to 36.5 µM), inactives show at the top dose activity change, negative = inhibition, most hits filed as inhibitors | actives 0.46% (n = 330,000); calls by dose curve; tested in A549 cells; further: potency means the concentration at half of the fitted maximal effect; on the % scale 0 is the no-effect control and ±100 the full control effect; nearly all actives have a fitted effect of over 30% in size
LASV entry inh: blocks Lassa virus binding to or entry into cells; Potency, µM (highest dose often 37.9 µM), for inactives: at the top dose activity change, negative = inhibition, actives largely listed as inhibitors; Lassa virus pseudotype entry inhibition, cell reporter; actives 1.2% (n = 300,000); calls by dose curve; tested in HEK293 cells; further: potency means the concentration at half of the fitted maximal effect; on the % scale 0 is the no-effect control and ±100 the full control effect; nearly all actives have a fitted effect of over 50% in size
Shiga toxin inh: inhibitors of Shiga toxin in Vero cells; inhibition, % at 38.7 µM; actives 9.2% (n = 290,000); Vero cells, Shiga toxin protein synthesis inhibition reporter; in the data active means inhibition mostly above about 28%, no sharp cut-off; inactive means mostly below about 43%; further: 0% is about no effect
VACV mCherry inh: inhibitors of vaccinia virus infection (mCherry reporter signal); Vaccinia virus mCherry reporter infection, fluorescence; actives 0.63% (n = 310,000); Potency, µM (top dose mostly 36.5 µM), for inactives: top-dose activity change, negative = inhibition, actives largely listed as inhibitors; calls by dose curve; tested in A549 cells; further: potency means the concentration at half of the fitted maximal effect; on the % scale 0 is the no-effect control and ±100 the full control effect; nearly all actives have a fitted effect of over 35% in size
CHX counter: counter-screen hit for Shiga toxin inhibitors, cycloheximide | cell reporter, cycloheximide protein synthesis inhibition counterscreen | max response, % | actives 12% (n = 300,000) | AID 2314; in the data active means max response mostly above about 13%, no sharp cut-off; inactive means mostly below about 14%; further: read at 38.3 µM for the half of the compounds with a filed dose; 0% is about no effect
Starred values were filed as active, the others as inactive; i = inactive; ? = inconclusive; nt = not tested or not shown; + = active, no number; ! = not active in a repeat; [ ] = dose if it differs, or a comment.

SMILES	MARV entry inh	Vaccinia Venus	LASV entry inh	Shiga toxin inh	VACV mCherry inh	CHX counter
COc1cccc(C(=O)Nc2c(C(=O)N3CCN(c4ccc(F)cc4)CC3)oc3ccccc23)c1	nt	-4%	13%[46.1 µM]	nt	-5%	nt
Cc1cccc(NC(=O)Nc2ccccn2)c1C	nt	-11%	nt	47	-13%	11
COc1ccc(OC)c(NC(=O)c2cc3c(=O)oc4ccccc4c3s2)c1	19%[46.1 µM]	7%	16%[46.1 µM]	nt	-3%	nt
C/C(=N\NC(=O)C1CC1)c1ccc(OC(F)F)cc1	17%[46.1 µM]	-13%	nt	51*	-4%	9
COc1ccc(NC(=O)CSc2nnc(NC(=O)c3ccco3)s2)cc1OC	-2%	-11%	13%	-2	-3%	0
Cc1c(C(=O)N(Cc2ccc(N(C)C)cc2)CC2CCCO2)oc2ccc(Cl)cc12 (stereo not drawn)	-21%[46.1 µM]	-6%	?	nt	-13%	nt
COc1ccc(C2c3ccc4ccccc4c3Oc3ncn(CCCN(C)C)c(=N)c32)cc1 (stereo not drawn)	1.8µM*	?	?	-11	?	-7
Cc1cc(C(=O)COc2ccc(Cl)cc2Br)c(C)n1C	?	-19%	?	41	-12%	22*
Oc1ccc(/C=N/n2c(-c3ccco3)csc2=Nc2cccnc2)c(O)c1	?	10µM*	?	-9	10µM*	-6
CSCCC(NS(=O)(=O)c1ccc2[nH]c(=O)c(=O)[nH]c2c1)C(=O)O (stereo not drawn)	9%	-2%	16%	7	i	8
CCCCCCC(=O)Nc1nc(C)c(-c2csc(Nc3ccc(Cl)cc3)n2)s1	nt	?	nt	-17	5µM*	-2
COc1ccc(C(C)=O)c(Oc2cc(NN3CCCCC3)c([N+](=O)[O-])cc2[N+](=O)[O-])c1	nt	3.2µM*	nt	18	?	2
Cc1ccccc1NC(=O)/C(C#N)=C/c1ccc(Cl)cc1Cl	-15%[46.1 µM]	10%	-1%[46.1 µM]	nt	-3%	nt
O=C(CSc1n[nH]c(=O)n1C1CC1)c1ccc(F)cc1	nt	nt	nt	18	nt	13*
Cc1cc(C)n(CC(C)NC(=O)c2cc(COc3c(F)cccc3F)on2)n1 (stereo not drawn)	4%	-7%	4%	-11	-19%	5
CCn1cc(SCC(=O)N2CCc3ccccc32)c2ccccc21	nt	-13%	nt	54*	?	27*
CCN(CC)c1ccc(/C=N/NC(=S)NCc2ccccc2)c(O)c1	?	?	?	-7	?	-6
CC(=O)c1ccc(NC(=O)CN2C(=O)c3cccnc3Sc3ccccc32)cc1	nt	-7%	2%[46.1 µM]	nt	-6%	nt
O=C(C[C@H]1C(=O)N(Cc2ccccc2)C[C@@H]1Cc1ccccc1)Nc1ccccc1	nt	-21%	16µM*	-2	-26%	8
CN(C)c1ccc(C2=NOC(CN3C(=O)c4ccccc4S3(=O)=O)C2)cc1 (stereo not drawn)	-8%[46.1 µM]	6%	-24%	71*	-5%	55*
COc1cccc(C(C)(O)c2nc(-c3ccc(F)cc3OC)cs2)c1 (stereo not drawn)	nt	-6%	nt	nt	-10%	nt
O=C(CSCc1ccccc1)N1CCN(c2ccccc2)CC1	?	-2%	16%	+	-18%	47*
O=C(CSc1nc2ccccc2s1)c1ccc(O)cc1O	nt	nt	nt	59*	nt	22*
CCOC(=O)c1c(C)oc2nc(C)nc(NCCc3ccc(OCC)c(OCC)c3)c12	nt	-18%	?	nt	i	nt
CCC1CCCCN1S(=O)(=O)c1ccc(N2CCCCS2(=O)=O)cc1 (stereo not drawn)	nt	4%	2%[46.1 µM]	nt	17%	nt
SMILES	MARV entry inh	Vaccinia Venus	LASV entry inh	Shiga toxin inh	VACV mCherry inh	CHX counter
CCN(CC)c1ccc(C(=O)Nc2ccc3nc(N(CC)CC)cc(C)c3c2)cc1	11µM*	-11%	?	nt	7%	nt
O=C(Nc1ccc2c(c1)C(=O)N(CC1CCCO1)C2=O)c1cccc(Br)c1 (stereo not drawn)	23%	nt	?	115*	nt	25*
Cc1ccc(S(=O)(=O)Nc2ccc(-c3nc4ccc(C)cc4s3)cc2)cc1	-19%	-9%	4%	2	?	-3
N#Cc1ccc(NC(=O)COC(=O)C2=COCCO2)cc1	-2%	-15%	15%	-3	7%[1.46 µM]	28
COc1cc2c(cc1OC)C(COc1cc(C)cc(C)c1)N(C(=O)C(C)(C)C)CC2 (stereo not drawn)	nt	2%	-3%[46.1 µM]	nt	-3%	nt
COc1ccc(-n2nc3cc(N)c(Br)cc3n2)cc1	-22%	-29%	?	nt	?	30*
CC(O)c1nc2ccccc2n1CC(=O)Nc1ccc(F)cc1Cl (stereo not drawn)	nt	nt	nt	7	nt	-1
Cc1ccc([C@H]2/C(=C(\O)c3ccc(OC(C)C)cc3)C(=O)C(=O)N2CCN2CCOCC2)cc1	0%	nt	nt	nt	nt	nt
Cc1cccc(C)c1OCC(=O)Nc1ccccc1C(F)(F)F	-24%[46.1 µM]	-2%	-10%[46.1 µM]	4	-6%	-2
CC1=C(C(=O)Nc2ccccc2C)C(c2cccs2)n2nc(SCc3ccccc3)nc2N1 (stereo not drawn)	?	-22%	?	nt	?	nt
C(=N\Nc1nc(-c2cccnc2)nc2ccccc12)/c1ccccc1	0%[46.1 µM]	-2%	3%	50*	-14%	23*
COc1ccc(C(=O)NCCn2cc(SCC(=O)N3CCOCC3)c3ccccc32)cc1	10%	-4%	?	-4	-13%	1
CCCCOc1ncnc2c1[nH]c1ccc(OC)cc12	?	nt	-26%	77*	nt	56*
Fc1cccc(CN2CCN3CCCC3C2C2CCCCC2)c1 (stereo not drawn)	?	-29%	-2%	-10	nt	-3
O=C(CSc1oc(-c2ccco2)nc1S(=O)(=O)c1ccc(Cl)cc1)c1ccc(Cl)cc1	-26%[46.1 µM]	-5%	3%[46.1 µM]	nt	-9%	nt
COc1ccc(-n2cc(-c3ccc(C)cc3)[n+]3c2SCC3)cc1	1.3µM*	-26%	?	-9	i	-8
Cc1nc(C)c(-c2ccc(SCc3cccc(F)c3)nn2)s1	nt	nt	nt	25	nt	21*
NC(=O)c1sc2nc(-c3ccccc3)ccc2c1N	nt	nt	nt	97*	nt	35*
COC(=O)c1ccc(C2c3c(oc4ccccc4c3=O)C(=O)N2c2nc(C)c(C(=O)OC)s2)cc1 (stereo not drawn)	9%[46.1 µM]	6%	2%[46.1 µM]	nt	1%	nt
COc1ccc(C2C=C(c3ccccc3)Nc3nc(NC(=O)/C=C/c4ccc(F)cc4)nn32)cc1 (stereo not drawn)	9%[46.1 µM]	-2%	-16%[46.1 µM]	nt	9%	nt
COc1ccc(C)cc1NC(=O)c1ccc2c(c1)OCO2	9%	nt	1%	97*	nt	48*
N#Cc1c(N)nc(SCC(=O)C23CC4CC(CC(C4)C2)C3)c(C#N)c1-c1ccc(Cl)cc1	-5%[46.1 µM]	1%	-24%	13	nt	2
S=C1NC2(CCCCCC2)N=C1c1ccccc1	4%	-5%	2%	-10	-25%	4
CCOc1ccc(NC(=O)N2CCN(c3nnc(C)c4c(C)n(-c5ccccc5)nc34)CC2)cc1	nt	-15%	4%[46.1 µM]	nt	-14%	nt
COC(=O)c1c(NC(=O)CN2CCC3(O)CCCCC3C2c2cc(OC)ccc2OC)sc(C)c1C (stereo not drawn)	15µM*	?	7.9µM*	11	-10%	-3
O=C(NCCc1ccccc1)C(c1cccs1)N(C(=O)c1csnn1)C1CC1 (stereo not drawn)	0%	nt	6%	-13	nt	-4
Cc1cc(/C=C(/C#N)C(=O)Nc2ccccc2)c(C)n1-c1cccnc1	-12%	-21%	?	51	-13%[1.46 µM]	43*
CCOC(=O)c1ccc(Nc2ncccc2[N+](=O)[O-])cc1	?	-5%	?	62*	-12%	35*
CC(=O)Nc1ccc(/C=C/c2ccc3cccc([N+](=O)[O-])c3n2)cc1	nt	-12%	nt	75*	?	23*
